Assay outcomes as filed in PubChem BioAssay.
HT1080-NT tox: kills 2HG-producing HT-1080-NT fibrosarcoma cells; HT-1080-NT fibrosarcoma viability, CellTiter-Glo ATP luminescence, 48 h; Potency, µM (titrated, usually from 46.1 µM), without a hit: at the top dose activity, negative = less viability, usual class: cytotoxic; 1.6% of 360,000 active; AID 686970;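 further: NT is the 2HG producing partner of a matched IDH1 knockdown line; 0% = DMSO-treated cells and -100% = media-only wells without cells; nearly all actives have a fitted effect of over 55% in size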
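750 cells/well, RPMI + 5% FBS; 2 h settle, compound pin-transfer, 48 h at 37 degrees C. CellTiter-Glo 10 min RT, luminescence. Normalized to DMSO and media-only wells.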
KB-V1 cytotox: kills drug-selected multidrug resistant KB-V1 cells | KB-V1 MDR cells viability, CellTiter-Glo, 72 h | Potency, µM (doses to about 46.1 µM), actives largely listed as cytotoxic | 3.4% of 400,000 active | AID 1347076; further: on the % scale 0 is the no-effect control and ±100 the full control effect; nearly all actives have a fitted effect of over 60% in size
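Compound-treated KB-V1 multidrug-resistant cells, 72 h, 37 degrees C; viability by CellTiter-Glo. Fitted qHTS curves give the values.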
MCF10A rerep: induces DNA re-replication in MCF 10a normal breast cells | MCF 10A DNA re-replication, Hoechst nuclear intensity, 48 h | Potency, µM (top dose mostly 46.1 µM), without a hit: at the top dose activity, positive = re-replication, usual class: activators | 2.9% of 350,000 active | AID 624296; further: % of control where 0% means no effect; nearly all actives have a fitted effect of over 50% in size
SW480 rereplic: inducers of DNA re-replication in SW480 colon cancer cells. SW480 DNA re-replication, Hoechst DNA content imaging, 48 h. 1.8% of 340,000 active. AID 624297. Potency, µM (series often up to 46.1 µM), for the others: at the top dose re-replication activation, usual class: activators; further: % of control where 0% means no effect; nearly all actives have a fitted effect of over 55% in size
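Image-based DNA-content assay: after two days of treatment, nuclei were labelled with the DNA dye Hoechst and imaged, and hits were compounds raising the count of nuclei showing high fluorescence intensity.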
KB-3-1 cytotox: KB-3-1 parental cell cytotoxicity; KB-3-1 viability, CellTiter-Glo ATP luminescence, 72 h; Potency, µM (series often up to 46.1 µM), usual class: cytotoxic; 1.4% of 400,000 active; AID 1347075; further: on the % scale 0 is the no-effect control and ±100 the full control effect; nearly all actives have a fitted effect of over 60% in size
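Viability of parental KB-3-1 cells, measured by CellTiter-Glo luminescence, followed a 72 h incubation at 37 °C with pinned compounds in phenol-red-free DMEM containing 10% FBS.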
HT1080 IDH1KD tx: toxicity to HT-1080 IDH1 knockdown cells (counter line); Potency, µM (highest dose often 46.1 µM), for inactives: at the highest dose activity, negative = toxicity, most hits filed as cytotoxic; 2% of 360,000 active; HT-1080 IDH1 knockdown viability, ATP luminescence, 48 h;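 further: 0% = DMSO wells and -100% = cell-free medium wells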
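Assay cells: HT-1080 with IDH1 knockdown, 750 per well, RPMI/5% FBS. Exposure: 48 h at 37 °C following 2 h pre-incubation. Read: CellTiter-Glo luminescence; fitted concentration-response, curve class assigned.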
Numbers without * were called inactive; i = inactive; ? = inconclusive; nt = no result shown; [ ] = dose if it differs, or a comment. A selection: hits, their analogues and other compounds. The true share with any hit is near 7.9%. The call rests on the fitted dose curve; in most records, active means well fitted curve in the direction sought with a large enough effect; inconclusive means small, poorly fitted or top-dose-only effect, or another doubt; inactive means no such curve, though single readings can be large; an effect the other way counts as inactive or inconclusive. Potency means the concentration at half of the fitted maximal effect.

SMILES	HT1080-NT tox	KB-V1 cytotox	MCF10A rerep	SW480 rereplic	KB-3-1 cytotox	HT1080 IDH1KD tx
O=C(COC(=O)c1ccccc1NCc1ccco1)Nc1ccc2c(c1)OCO2	-18%	i	?	3%	i	-15%
Cc1ccc(C(=O)CSc2nnc(-c3ccco3)o2)o1	-10%	i	-3%	-2%	i	0%
CC(Oc1ccc(Cl)cc1Cl)c1nc(-c2ccc(NC(=O)c3ccco3)cc2)no1 (configuration not stated)	-10%	5.8µM*	25%	-2%	i	-21%
CN(CC(=O)Nc1ccc(Cl)c(C(F)(F)F)c1)C(=O)c1ccc(S(=O)(=O)N2CCOCC2)cc1	-24%[9.24 µM]	?	5.8µM*	?	8.2µM*	10µM*
CCOC(=O)C1=C(C)NC(SC)=C(C#N)C1CC(C)C (configuration not stated)	1.8µM*	5.2µM*	?	7.3µM*	4.1µM*	2.6µM*
Cc1nn(C)cc1C(C(=O)NC1CCCCC1)N(C(=O)Cc1cccs1)c1ccc(F)cc1 (configuration not stated)	3%	i	15%	-37%	i	21%
Cc1ccccc1Oc1ncnc2oc(-c3ccccc3)cc12	1%	i	?	-2%	i	0%
O=C(NCCOc1ccccc1)C1CCC(=O)N(CCc2ccccn2)C1 (configuration not stated)	25%	i	-3%	-2%	i	-1%
CCOc1ccc(C(=O)CC(Sc2ccc(C)cc2)C(=O)O)cc1 (configuration not stated)	-20%	i	?	?	i	?
CC(C)Cn1c(-c2ccccc2Cl)nc2ccccc21	nt	i	nt	nt	i	nt
COc1cc2ncnc(NCc3cccc(F)c3F)c2cc1OC	-6%	i	-8%	-8%	i	5%
Cc1sc2ncnc(NCCN3CCOCC3)c2c1C	-18%	16µM*	22%	1%	i	-23%
CCOc1ccc(NC(=O)C2CCCN(C(=O)NCc3ccccc3)C2)cc1 (configuration not stated)	9%	?	0%	-7%	i	9%
CCOC(=O)COc1ccc(/C=C(\C#N)c2nc3ccc(C)cc3[nH]2)cc1OC	nt	?	nt	nt	18µM*	nt
NC(=S)NN=C1Cc2cccc3cccc1c23	3%	1.3µM*	-3%	-4%	1.3µM*	15%
CCCSc1nnc(NC(=O)c2sc3nc(-c4cccs4)ccc3c2N)s1	-11%	i	?	19%	i	-12%
Cc1ccc(C(OCC(O)CNC(C)c2ccccc2)c2ccccc2)cc1 (configuration not stated)	15µM*	?	?	12%	i	18µM*
Cn1nnnc1SCCNS(=O)(=O)c1ccccc1	24%	i	-2%	-2%	i	25%
COc1ccc(NC(=O)CSc2cc(C)nc3c(-c4ccccc4)cnn23)cc1	4%	i	9.2µM*	?	i	5%
N#Cc1ccc(CSc2nnc(-c3ccncc3)n2CCc2ccccc2)cc1	23µM*	?	8%	10%	?	?
COCc1ccc(C(=O)N2CCCC(CCC(=O)NCc3ccccc3F)C2)o1 (configuration not stated)	15µM*	?	13µM*	12µM*	?	?
CN(CC(=O)Nc1cccc(C(F)(F)F)c1)S(=O)(=O)c1ccc2[nH]c3c(c2c1)CCCC3	nt	i	nt	nt	i	nt
Cc1ccc(C(=O)N2CCN(c3ncccn3)CC2)cc1	17%	i	9%	-6%	i	10%
